Test results published in PubChem BioAssay (NCATS).
Where “and” joins values, the source holds several entries; their conditions need not be identical. Identical values can stand only once. Inconclusive results are not listed. Calls of active or inactive are those of the source. Calls come from the whole dose curve; as a rule, active = well fitted curve in the direction sought with a large enough effect; inconclusive = small, poorly fitted or top-dose-only effect, or another doubt; inactive = no such curve, though single readings can be large; an effect the other way counts as inactive or inconclusive.

Key:
W2 = experiment: qHTS profiling for inhibitors of Plasmodium falciparum proliferation (AID 504749);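 note: 0% = DMSO vehicle and full inhibition = artemisinin control; nearly all actives have a fitted effect of over 60% in size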; settings: P. falciparum in erythrocytes, SYBR Green DNA, 72 h; series mostly up to 28.7 µM
In short: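 SYBR Green fluorescence of parasite DNA, read after lysis and overnight dark incubation, measured growth over 72 h in erythrocyte culture at 0.3% parasitemia and 2.5% hematocrit. Data normalised to DMSO and 0.29 uM artemisinin, with plate-drift correction.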

CRL-7250 = normal cell line; experiment: Cytotoxic Profiling of Annotated Libraries Using Quantitative High-Throughput Screening (AID 1296008); settings: Five cell lines viability, CellTiter-Glo ATP luminescence, 48-72 h; max response: stronger effect = lower value; note: nearly all actives have a fitted effect of over 60% in size; for max response: % is set by controls: 0 for no effect and ±100 for the full control effect
In short: (§1)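 Cytotoxicity was measured as CellTiter-Glo ATP luminescence, read after 10 min at room temperature. Compound treatment of the cells lasted 48 or 72 hr at 37 degrees Celsius in a qHTS format.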

HEK293 = experiment: as above; settings: Five cell lines viability, CellTiter-Glo ATP luminescence, 48-72 h; max response: stronger effect = lower value
In short: as §1

HaCat [1] = experiment: as above; settings: Five cell lines viability, CellTiter-Glo ATP luminescence, 48-72 h; max response: stronger effect = lower value
In short: as §1

KB-3-1 = experiment: as above; settings: Five cell lines viability, CellTiter-Glo ATP luminescence, 48-72 h; max response: stronger effect = lower value
In short: as §1

NIH3T3 [2] = experiment: as above; settings: Five cell lines viability, CellTiter-Glo ATP luminescence, 48-72 h; max response: stronger effect = lower value
In short: as §1

HACAT [3] = experiment: qHTS assay to identify novel small-molecules to repurpose for Merkel cell carcinoma treatment (AID 1296009); settings: MCC and control cell lines, CellTiter-Glo viability, 72 h; at 44.8 µM (top of the series) unless noted; note: nearly all actives have a fitted effect of over 60% in size; for activity change, negative = cytotoxicity: % is set by controls: 0 for no effect and ±100 for the full control effect
In short: (§2)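 Cell viability, measured as CellTiter-Glo luminescence, was normalized between DMSO and no-cell wells. The cells had been exposed to 8- or 11-point compound dilutions for 72 hr at 37 degree celsius.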

HEK293T = experiment: as above; settings: MCC and control cell lines, CellTiter-Glo viability, 72 h; at 44.8 µM (top of the series) unless noted
In short: as §2

MCC-13 = experiment: as above; settings: MCC and control cell lines, CellTiter-Glo viability, 72 h; series mostly up to 46 µM
In short: as §2

MCC-26 = experiment: as above; settings: MCC and control cell lines, CellTiter-Glo viability, 72 h; series mostly up to 46 µM
In short: as §2

MKL-1 = experiment: as above; settings: MCC and control cell lines, CellTiter-Glo viability, 72 h; series mostly up to 46 µM
In short: as §2

MKL-2 = experiment: as above; settings: MCC and control cell lines, CellTiter-Glo viability, 72 h; series mostly up to 46 µM
In short: as §2

NIH3T3 [4] = experiment: as above; settings: MCC and control cell lines, CellTiter-Glo viability, 72 h; at 44.8 µM (top of the series) unless noted
In short: as §2

UISO = experiment: as above; settings: MCC and control cell lines, CellTiter-Glo viability, 72 h; series mostly up to 46 µM
In short: as §2

WaGa = experiment: as above; settings: MCC and control cell lines, CellTiter-Glo viability, 72 h; series mostly up to 46 µM
In short: as §2

C33A = experiment: Primary qHTS to identify gynecologic anti-cancer compounds using libraries of approved drugs and bioactive compounds (AID 1345084); settings: Gynecologic cancer cell panel viability, ATPlite luminescence, 48 h; series mostly up to 57.5 µM; note: % is set by controls: 0 for no effect and ±100 for the full control effect; nearly all actives have a fitted effect of over 55% in size
In short: (§3)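 48 h compound exposure at 37 C, 5% CO2; five-point qHTS. ATPlite luminescence readout of cell ATP.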

CAOV3 = experiment: as above; settings: Gynecologic cancer cell panel viability, ATPlite luminescence, 48 h; series mostly up to 57.5 µM
In short: as §3

CASKI = experiment: as above; settings: Gynecologic cancer cell panel viability, ATPlite luminescence, 48 h; series mostly up to 57.5 µM
In short: as §3

Es-2 = experiment: as above; settings: Gynecologic cancer cell panel viability, ATPlite luminescence, 48 h; series mostly up to 57.5 µM
In short: as §3

HeLa = experiment: as above; settings: Gynecologic cancer cell panel viability, ATPlite luminescence, 48 h; series mostly up to 57.5 µM
In short: as §3

[O-][n+]1cccc(CO)c1
inactive: Potency (W2) | max response (CRL-7250) -1.91% | outcome (HEK293) | outcome (HaCat [1]) | max response (KB-3-1) 4.61% | outcome (NIH3T3 [2]) | outcome (HACAT [3]) | outcome (HEK293T) | Potency (MCC-13) | Potency (MCC-26) | Potency (MKL-1) | Potency (MKL-2) | outcome (NIH3T3 [4]) | Potency (UISO) | Potency (WaGa) | Potency (C33A) | Potency (CAOV3) | Potency (CASKI) | Potency (Es-2) | Potency (HeLa)

O=S(=O)(O)NC1CCCCC1
inactive: max response (CRL-7250) -7.57% | outcome (HEK293) | outcome (HaCat [1]) | max response (KB-3-1) -17.7% | max response (NIH3T3 [2]) 1.01% | outcome (HACAT [3]) | outcome (HEK293T) | Potency (MCC-13) | Potency (MCC-26) | Potency (MKL-1) | Potency (MKL-2) | Potency (UISO) | Potency (WaGa) | Potency (C33A) | Potency (CAOV3) | Potency (CASKI) | Potency (Es-2) | Potency (HeLa)

CC[C@@]1(c2ccccc2)NC(=O)N(C)C1=O
inactive: Potency (W2) | max response (CRL-7250) -4% | outcome (HEK293) | outcome (HaCat [1]) | max response (KB-3-1) 31.6% | max response (NIH3T3 [2]) 1.13% | outcome (HACAT [3]) | outcome (HEK293T) | Potency (MCC-13) | Potency (MCC-26) | Potency (MKL-1) | Potency (MKL-2) | Potency (UISO) | Potency (WaGa) | Potency (C33A) | Potency (CAOV3) | Potency (CASKI) | Potency (Es-2) | Potency (HeLa)

Oc1cn2c(n1)Nc1ccc(Cl)c(Cl)c1C2
inactive: Potency (W2) | outcome (CRL-7250) | outcome (HEK293) | outcome (HaCat [1]) | max response (KB-3-1) -2.96% and -14.6% | outcome (NIH3T3 [2]) | outcome (HACAT [3]) inactive [at 17.4 µM] | outcome (HEK293T) inactive [at 17.4 µM] | Potency (MCC-13) | Potency (MCC-26) | Potency (MKL-1) | Potency (MKL-2) | outcome (NIH3T3 [4]) inactive [at 17.4 µM] | Potency (UISO) | Potency (WaGa) | Potency (C33A) | Potency (CAOV3) | Potency (CASKI) | Potency (Es-2)

CN(C)CCN(Cc1ccccc1)c1ccccn1
inactive: outcome (CRL-7250) | outcome (HEK293) | outcome (HaCat [1]) | max response (KB-3-1) -7.24% | max response (NIH3T3 [2]) 0.397% | outcome (HACAT [3]) | outcome (HEK293T) | Potency (MCC-13) | Potency (MCC-26) | Potency (MKL-1) | Potency (MKL-2) | Potency (UISO) | Potency (WaGa) | Potency (C33A) | Potency (CAOV3) | Potency (CASKI) | Potency (Es-2) | Potency (HeLa)

CCC(=O)c1ccc(O)cc1
inactive: Potency (W2) | max response (CRL-7250) 4.24% | outcome (HEK293) | outcome (HaCat [1]) | max response (KB-3-1) 5.91% | outcome (NIH3T3 [2]) | outcome (HACAT [3]) | outcome (HEK293T) | Potency (MCC-13) | Potency (MCC-26) | Potency (MKL-1) | Potency (MKL-2) | outcome (NIH3T3 [4]) | Potency (UISO) | Potency (WaGa) | Potency (C33A) | Potency (CAOV3) | Potency (CASKI) | Potency (Es-2) | Potency (HeLa)

CC(C)(C)NCC(O)COc1ccc(NC(=O)NC2CCCCC2)cc1 (stereo unspecified)
inactive: Potency (W2) | outcome (CRL-7250) | outcome (HEK293) | outcome (HaCat [1]) | max response (KB-3-1) 0.958% | outcome (NIH3T3 [2]) | outcome (HACAT [3]) | outcome (HEK293T) | Potency (MCC-13) | Potency (MCC-26) | Potency (MKL-1) | Potency (MKL-2) | outcome (NIH3T3 [4]) | Potency (UISO) | Potency (WaGa) | Potency (C33A) | Potency (CAOV3) | Potency (CASKI) | Potency (Es-2) | Potency (HeLa)

Nc1ccc(S(=O)(=O)Nc2ccccc2)cc1
inactive: Potency (W2) | outcome (CRL-7250) | outcome (HEK293) | outcome (HaCat [1]) | max response (KB-3-1) 8.52% | max response (NIH3T3 [2]) 3.32% | outcome (HACAT [3]) | outcome (HEK293T) | Potency (MCC-13) | Potency (MCC-26) | Potency (MKL-1) | Potency (MKL-2) | Potency (UISO) | Potency (WaGa) | Potency (C33A) | Potency (CAOV3) | Potency (CASKI) | Potency (Es-2) | Potency (HeLa)

C[C@H](N)[C@H](O)c1cccc(O)c1
inactive: Potency (W2) | max response (CRL-7250) -3.27% | outcome (HEK293) | outcome (HaCat [1]) | max response (KB-3-1) 1.71% | max response (NIH3T3 [2]) 1.91% | outcome (HACAT [3]) | outcome (HEK293T) | Potency (MCC-13) | Potency (MCC-26) | Potency (MKL-1) | Potency (MKL-2) | Potency (UISO) | Potency (WaGa) | Potency (C33A) | Potency (CAOV3) | Potency (CASKI) | Potency (Es-2) | Potency (HeLa)

Nc1ccc(S(=O)(=O)NC(=O)c2ccccc2)cc1
inactive: Potency (W2) | max response (CRL-7250) -4.44% | outcome (HEK293) | outcome (HaCat [1]) | max response (KB-3-1) 18.9% | max response (NIH3T3 [2]) -0.704% | outcome (HACAT [3]) | outcome (HEK293T) | Potency (MCC-13) | Potency (MCC-26) | Potency (MKL-1) | Potency (MKL-2) | Potency (UISO) | Potency (WaGa) | Potency (C33A) | Potency (CAOV3) | Potency (CASKI) | Potency (Es-2) | Potency (HeLa)

Cc1cccc(C)c1NC(=O)CN(CC(=O)O)CC(=O)O
inactive: max response (CRL-7250) 0.46% | outcome (HEK293) | outcome (HaCat [1]) | max response (KB-3-1) 2.9% | max response (NIH3T3 [2]) -7.57% | outcome (HACAT [3]) | outcome (HEK293T) | Potency (MCC-13) | Potency (MCC-26) | Potency (MKL-1) | Potency (MKL-2) | Potency (UISO) | Potency (WaGa) | Potency (C33A) | Potency (CAOV3) | Potency (CASKI) | Potency (Es-2) | Potency (HeLa)

Cc1cc2c(cc1S(N)(=O)=O)S(=O)(=O)CCC2
inactive: Potency (W2) | max response (CRL-7250) -3.17% | outcome (HEK293) | outcome (HaCat [1]) | max response (KB-3-1) -2.22% | max response (NIH3T3 [2]) -4.64% | outcome (HACAT [3]) | outcome (HEK293T) | Potency (MCC-13) | Potency (MCC-26) | Potency (MKL-1) | Potency (MKL-2) | Potency (UISO) | Potency (WaGa) | Potency (C33A) | Potency (CAOV3) | Potency (CASKI) | Potency (Es-2) | Potency (HeLa)

C[C@@H]1CC[C@@]2(OC1)O[C@H]1C[C@H]3[C@@H]4CC[C@H]5C[C@@H](O)CC[C@]5(C)[C@H]4CC(=O)[C@]3(C)[C@H]1[C@@H]2C
inactive: outcome (CRL-7250) | outcome (HEK293) | outcome (HaCat [1]) | max response (KB-3-1) 1.37% | outcome (NIH3T3 [2]) | outcome (HACAT [3]) inactive [at 4.96 µM] | outcome (HEK293T) inactive [at 4.96 µM] | activity change, negative = cytotoxicity (MCC-13) -5.49% [at 4.84 µM] | activity change, negative = cytotoxicity (MCC-26) 5.06% [at 4.84 µM] | activity change, negative = cytotoxicity (MKL-1) 7.37% [at 4.84 µM] | activity change, negative = cytotoxicity (MKL-2) 2.92% [at 4.84 µM] | outcome (NIH3T3 [4]) inactive [at 4.96 µM] | activity change, negative = cytotoxicity (WaGa) 17.9% [at 4.84 µM] | activity change, negative = cytotoxicity (C33A) -0.977% [at 6.55 µM] | activity change, negative = cytotoxicity (CAOV3) -7.17% [at 6.55 µM] | activity change, negative = cytotoxicity (CASKI) 7.56% [at 6.55 µM] | activity change, negative = cytotoxicity (Es-2) -0.456% [at 6.55 µM] | activity change, negative = cytotoxicity (HeLa) 1.36% [at 6.55 µM]
